In ChEMBL document CHEMBL3988442, “University of Dundee, Small-Polar-MMV Screening Library” (2021):

How the values were obtained:
[1] = target: T1, Aspartate--tRNA(Asp/Asn) ligase (Mycobacterium tuberculosis (strain ATCC 25618 / H37Rv)) (UniProt P9WFW3); assay: Assay for Asp RNA synthetase-1 from Mycobacterium tuberculosis; type: functional; design: scale not given: direction of the effect not stated beside the values; conditions: 30 µM; also: in the data most compounds retested in dose-response had high values
T1 sequence (whole entry): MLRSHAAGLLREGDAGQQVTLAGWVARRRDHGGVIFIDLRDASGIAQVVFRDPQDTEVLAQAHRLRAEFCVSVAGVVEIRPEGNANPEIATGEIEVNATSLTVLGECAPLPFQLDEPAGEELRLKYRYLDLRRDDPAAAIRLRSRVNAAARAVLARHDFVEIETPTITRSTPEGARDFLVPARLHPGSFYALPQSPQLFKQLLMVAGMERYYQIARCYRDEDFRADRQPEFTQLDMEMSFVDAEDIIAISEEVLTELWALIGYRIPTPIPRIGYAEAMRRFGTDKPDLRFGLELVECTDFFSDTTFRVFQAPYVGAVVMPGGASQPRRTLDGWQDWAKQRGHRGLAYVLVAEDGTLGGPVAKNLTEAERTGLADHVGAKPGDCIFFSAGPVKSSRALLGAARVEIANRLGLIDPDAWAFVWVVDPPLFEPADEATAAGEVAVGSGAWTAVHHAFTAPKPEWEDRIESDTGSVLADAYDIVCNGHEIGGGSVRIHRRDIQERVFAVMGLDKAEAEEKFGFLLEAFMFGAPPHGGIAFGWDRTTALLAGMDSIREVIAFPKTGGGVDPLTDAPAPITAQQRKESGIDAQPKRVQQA

[2] = target: Shiga toxin 2 (Escherichia coli O157:H7) (UniProt P09385+P09386); assay: E. coli 0.157:H7 Shiga Toxin SOP - stx2 screening assay; type: functional; design: scale not given: direction of the effect not stated beside the values; conditions: 30 µM

O=C(Cn1nc(-c2cccs2)ccc1=O)N1CCCCCC1
Percent Effect [1]: 1.6% | Percent Effect [2]: -0.139%

NCc1cn(-c2ccccc2C(=O)NCc2cccc(Cl)c2)cn1
Percent Effect [1]: -0.574% | Percent Effect [2]: 40.7%

Cc1nccc(N2CCC(=O)N(Cc3ccc(F)cc3)C(C(C)C)C2)n1 (configuration not stated)
Percent Effect [1]: -2.67% | Percent Effect [2]: -4.25%

Cc1ccc(S(=O)(=O)N2C[C@H]3C[C@H](NC(=O)c4ccnn4C)[C@H]3C2)cc1
Percent Effect [1]: 0.283% | Percent Effect [2]: 8.81%

CCc1cnc(CN(C(C)=O)C2CCN(CCc3cccs3)C2)o1 (configuration not stated)
Percent Effect [1]: -1.49% | Percent Effect [2]: 21.4%

Cc1nnc(SCC(=O)N2CCC3(CC2)c2ccccc2CC3O)o1 (configuration not stated)
Percent Effect [1]: 4.4% | Percent Effect [2]: -18.7%

Clc1ccc(CN2CCCC(Cn3cncn3)C2)c2ncccc12 (configuration not stated)
Percent Effect [1]: 2.62% | Percent Effect [2]: -50.6%

CCc1nccn1C1CCCN(C(=O)c2ccc3c(c2)OCO3)C1 (configuration not stated)
Percent Effect [1]: -0.182% | Percent Effect [2]: 11.8%

Cc1cnn(CCC(=O)N2C[C@H]3CC[C@@H]2CN(CC(=O)N(C)C)C3)c1
Percent Effect [1]: 4.25% | Percent Effect [2]: -21.6%

OCCC1CN(C2CCC2)CCN1C1CCCC1 (configuration not stated)
Percent Effect [1]: -1.5% | Percent Effect [2]: 7.89%

CS(=O)(=O)N1CCOCC2(CN(Cc3ccsc3)CCO2)C1 (configuration not stated)
Percent Effect [1]: -4.1% | Percent Effect [2]: 7.57%

O=C(Nc1nccs1)NC1CCN(Cc2ccccc2)C1 (configuration not stated)
Percent Effect [1]: -1.92% | Percent Effect [2]: -17.1%

Cc1cc(C)n(C2CN(CC(=O)N3CCOCC3)C2)n1
Percent Effect [1]: -0.655% | Percent Effect [2]: 9.68%

CNC(=O)CC1CCN(Cc2nc(-c3cccc(Cl)c3)oc2C)CC1
Percent Effect [1]: 4.32% | Percent Effect [2]: -21.3%

CCn1cnnc1CNC(=O)N1CCCN(C(C)=O)CC1
Percent Effect [1]: -0.98% | Percent Effect [2]: 25.6%

Cn1cccc1C(CNC(=O)c1ccc(F)cc1F)N1CCCCCC1 (configuration not stated)
Percent Effect [1]: 1.24% | Percent Effect [2]: -33.8%

N#CCSCCCN1CCN(C(=O)c2ccc(Cl)cc2)CC1
Percent Effect [1]: 0.593% | Percent Effect [2]: -35.2%

Cc1occc1C(=O)N1CCC2(CCCN(CC3CCC3)C2=O)C1 (configuration not stated)
Percent Effect [1]: -2.62% | Percent Effect [2]: -2.14%

c1ccc(-c2noc(CNC3CCc4ncnn4C3)n2)nc1 (configuration not stated)
Percent Effect [1]: 0.903% | Percent Effect [2]: 16.9%

CC(C)C(=O)N1CCN(C(=O)c2cc(C(C)C)on2)[C@H]2CS(=O)(=O)C[C@H]21
Percent Effect [1]: -1.39% | Percent Effect [2]: -14.2%

c1ccc(-c2nnn3c2COC(CNCC2CCOCC2)C3)cc1 (configuration not stated)
Percent Effect [1]: 2.63% | Percent Effect [2]: -21.1%

CC(=O)NC1CCCN(C(=O)c2ccc(Br)cc2O)C1 (configuration not stated)
Percent Effect [1]: 2.34% | Percent Effect [2]: 19.3%

Cc1nnc(NC(=O)CN2CCCC(Cn3cncn3)C2)s1 (configuration not stated)
Percent Effect [1]: 2.66% | Percent Effect [2]: -3.39%

CN(CCN1CCOCC1)C(=O)CCCc1ccccc1
Percent Effect [1]: -6.41% | Percent Effect [2]: 0.944%

CS(=O)(=O)CCC(=O)NC1(c2cccc(Br)c2)CC1
Percent Effect [1]: 5.45% | Percent Effect [2]: 3.23%

C[C@H](O)CNC(=O)c1cnc(-c2ccccc2)nc1O
Percent Effect [1]: 2.44% | Percent Effect [2]: -10.8%

CCn1nnc2c1C(COC)CN(Cc1ccsc1)C2 (configuration not stated)
Percent Effect [1]: -1.23% | Percent Effect [2]: -3.86%

Cc1ccc(CN2CCCn3nnc(COCC4CC4)c3C2)s1
Percent Effect [1]: -4.16% | Percent Effect [2]: 0.0593%

CNC(=O)CN(C)c1nc(-c2ccncc2)nc2c1CCN(C(C)=O)C2
Percent Effect [1]: -1.03% | Percent Effect [2]: -0.42%

C[C@H]1C[C@@H]2CCN(C(=O)c3ccncn3)C[C@H]2O1
Percent Effect [1]: 4.15% | Percent Effect [2]: -27.6%

CN1CCCC[C@@H]2[C@H]1[C@@H](c1ccccc1)CCN2C(=O)c1ccccc1
Percent Effect [1]: -4.21% | Percent Effect [2]: -4.17%

COCCc1noc(CNC2CCCN(c3cccnn3)C2)n1 (configuration not stated)
Percent Effect [1]: -0.981% | Percent Effect [2]: -59%

O=S(=O)(C1CC1)N1C[C@H]2CCC[C@@]2(COc2ccccn2)C1
Percent Effect [1]: 4.47% | Percent Effect [2]: -32.7%

CN1CCCC(c2cccc(Cc3ccccc3Cl)n2)C1 (configuration not stated)
Percent Effect [1]: -5.43% | Percent Effect [2]: 6.38%

CCc1nc(CN2CCCN(C(=O)C(C)COC)CC2)cs1 (configuration not stated)
Percent Effect [1]: -0.303% | Percent Effect [2]: -63.3%

O=C(CN1CCCC1Cn1cncn1)NC(C1CC1)C1CC1 (configuration not stated)
Percent Effect [1]: 2.42% | Percent Effect [2]: -2.93%

O=C(NCC1CC1)C1CSCN1S(=O)(=O)c1cccc(F)c1 (configuration not stated)
Percent Effect [1]: 2.56% | Percent Effect [2]: -5.9%

c1cnn(CC2CN(Cc3nc(-c4ccsc4)no3)CCO2)c1 (configuration not stated)
Percent Effect [1]: -2.68% | Percent Effect [2]: 35%

CCS(=O)(=O)CC(=O)NC(c1ccc(F)cc1)C1CCCC1 (configuration not stated)
Percent Effect [1]: -3.77% | Percent Effect [2]: -1.68%

COc1ccc(NC(C)C(=O)NCCc2cccs2)cc1F (configuration not stated)
Percent Effect [1]: 7.04% | Percent Effect [2]: -24.3%

Cc1cc(C2CCCN(CCCS(=O)(=O)c3ccccc3)C2)n[nH]1 (configuration not stated)
Percent Effect [1]: 3.14% | Percent Effect [2]: 4.75%

COc1ncccc1C(=O)NCC1Cc2ccccc2O1 (configuration not stated)
Percent Effect [1]: 6.18% | Percent Effect [2]: 5.65%

CNC(=O)Nc1cc(-c2ccc(Br)cc2)nn1CCO
Percent Effect [1]: -3.53% | Percent Effect [2]: 7.53%

COCCNC(=O)[C@H]1CN(Cc2nccs2)C[C@H]2OCC[C@@H]12
Percent Effect [1]: -4.08% | Percent Effect [2]: 1.98%

CN(C)S(=O)(=O)N1CCC(Oc2cnccn2)CC1
Percent Effect [1]: -9.05% | Percent Effect [2]: -9.23%

CC(NC(=O)NCCCN(C)S(C)(=O)=O)c1ccncc1 (configuration not stated)
Percent Effect [1]: -2.98% | Percent Effect [2]: -9.54%
